Data reported in PubChem BioAssay (Tox21).
Records with an inconclusive call do not appear. Activity calls are given as the source filed them. Unless noted, the call rests on the fitted dose curve; in most records, active means well fitted curve in the direction sought with a large enough effect in the repeat runs; inconclusive means weak or mixed curves; inactive means no such curve, though single readings can be large; an effect the other way counts as inactive or inconclusive.

How the values were obtained:
[1] = qHTS assay to test for compound auto fluorescence at 535 nm (green) in HEK293 cells (AID 720680)
[2] = qHTS assay to test for compound auto fluorescence at 460 nm (blue) in HEK293 cell free culture (AID 720681)
In short: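 Compounds were added to cell-free DMEM with 10% FBS and fluorescence read directly. The blue channel used 405 nm excitation and 460 nm emission, with triamterene as the reference fluorophore.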

[3] = qHTS assay to test for compound auto fluorescence at 535 nm (green) in HEK293 cell free culture (AID 720682)
In short: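 Steps: dispense DMEM/10% FBS into empty wells; pin in compound or DMSO; measure fluorescence at 485/535 nm. Values are fluorescein equivalents.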

[4] = qHTS assay to test for compound auto fluorescence at 590 nm (red) in HEK293 cell free culture (AID 720683)
In short: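 Cell-free wells of DMEM with 10% FBS received compound, and intrinsic fluorescence was read at excitation/emission 540/590 nm. Values expressed as equivalence to Rose Bengal sodium.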

[5] = qHTS assay to test for compound auto fluorescence at 590 nm (red) in HepG2 cell free culture (AID 720684)
In short: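 Compound was pinned into wells holding MEM with 10% FBS and no cells, and red fluorescence was read at Ex/Em 540/590 nm. Signal is expressed as auto fluorescence equivalency relative to Rose Bengal sodium.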

[6] = qHTS assay to test for compound auto fluorescence at 460 nm (blue) in HepG2 cell free culture (AID 720685)
In short: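 Compound (23 nL) or DMSO pinned into cell-free MEM with 10% FBS; blue fluorescence read at 405/460 nm excitation/emission, expressed as auto-fluorescence equivalency to triamterene.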

[7] = qHTS assay to test for compound auto fluorescence at 535 nm (green) in HepG2 cell free culture (AID 720686)
[8] = qHTS assay to test for compound auto fluorescence at 460 nm (blue) in HepG2 cells (AID 720687)
In short: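 HepG2 cells in MEM with 10% FBS, attached overnight at 37 C, were exposed to compound or DMSO for 1 hr at 37 C, 5% CO2. Blue fluorescence was read at 405/460 nm, with triamterene as reference fluorophore.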

[9] = molecular target: Glucocorticoid receptor (Homo sapiens) (UniProt P04150); experiment: qHTS assay to identify small molecule agonists of the glucocorticoid receptor (GR) signaling pathway (AID 720691; active means well fitted activation curve with a large enough effect in the signal ratio in the repeat runs, not every such curve was filed as active; the % refers to the signal ratio)
In short: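 Fluorescence intensity from LiveBLAzer B/G FRET substrate (2 h, room temperature) reports beta-lactamase expression driven by the glucocorticoid response element in GR-bla HeLa cells after 18 h compound exposure at 37 C.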

[10] = molecular target: Glucocorticoid receptor (Homo sapiens) (UniProt P04150); experiment: qHTS assay to identify small molecule antagonists of the glucocorticoid receptor (GR) signaling pathway (AID 720692; active means well fitted inhibition curve with a large enough effect in the signal ratio in the repeat runs, not every such curve was filed as active; the % refers to the signal ratio)
In short: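 HeLa GR-bla cells; cmpd + dex 5 nM final, 18 h 37 C; LiveBLAzer B/G FRET substrate 2 h RT; fluorescence intensity read. Antagonist mode, qHTS.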

[11] = qHTS assay to identify small molecule antagonists of the glucocorticoid receptor (GR) signaling pathway - cell viability counter screen (AID 720693); further: nearly all actives have a fitted effect of over 55% in size
[12] = qHTS assay for identifying genotoxic compounds that show differential cytotoxicity against isogenic chicken DT40 cell lines with known DNA damage response pathways - wild type cell line (AID 743012); further: nearly all actives have a fitted effect of over 60% in size
In short: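 Wild type DT40, 300 cells/well, ~0.5 h settle at 37 C/5% CO2; compounds in DMSO added by pintool; 40 h at 37 C/5% CO2; CellTiter-Glo, 30 min RT; luminescence.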

[13] = qHTS assay for identifying genotoxic compounds that show differential cytotoxicity against isogenic chicken DT40 cell lines with known DNA damage response pathways - Rev3 mutant cell line (AID 743014); further: nearly all actives have a fitted effect of over 55% in size
[14] = qHTS assay for identifying genotoxic compounds that show differential cytotoxicity against isogenic chicken DT40 cell lines with known DNA damage response pathways - Rad54/Ku70 mutant cell line (AID 743015); further: nearly all actives have a fitted effect of over 60% in size
[15] = qHTS assay to identify small molecule antagonists of the androgen receptor (AR) signaling pathway - cell viability counter screen (AID 743033; further: nearly all actives have a fitted effect of over 45% in size)
[16] = qHTS assay to identify small molecule antagonists of the androgen receptor (AR) signaling pathway using the MDA cell line - cell viability counter screen (AID 743041; further: nearly all actives have a fitted effect of over 45% in size)
In short: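 MDA-kb2 AR-luc cells (MMTV-luciferase, AR/GR responsive) treated with compounds plus R1881 agonist for 16 h at 37C. CellTiter-Fluor added at 15.5 h; fluorescence read after 30 min in the same wells.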

[17] = molecular target: Androgen receptor (Homo sapiens) (UniProt P10275); experiment: qHTS assay to identify small molecule antagonists of the androgen receptor (AR) signaling pathway (AID 743035; active means well fitted inhibition curve with a large enough effect in the signal ratio in the repeat runs, not every such curve was filed as active; the % refers to the signal ratio)
In short: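 Fluorescence from a beta-lactamase FRET substrate (LiveBLAzer B/G, 2 h, room temperature) measured inhibition of R1881-stimulated signaling in GeneBLAzer AR-UAS-bla HEK293 cells exposed to compound for 16 h at 37C.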

[18] = molecular target: Androgen receptor (Homo sapiens) (UniProt P10275); experiment: qHTS assay to identify small molecule agonists of the androgen receptor (AR) signaling pathway using the MDA cell line (AID 743040; further: nearly all actives have a fitted effect of over 20% in size)
In short: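 MDA-kb2 breast carcinoma cells carrying MMTV-luciferase (responsive to AR and GR), plated 5 h then treated 16 h with compounds at 37C, 0% CO2. Read-out was ONE-Glo luminescence after 30 min at room temperature.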

[19] = molecular target: Androgen receptor (Homo sapiens) (UniProt P10275); experiment: qHTS assay to identify small molecule antagonists of the androgen receptor (AR) signaling pathway using the MDA cell line (AID 743042; further: nearly all actives have a fitted effect of over 55% in size)
In short: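 MDA-kb2 breast carcinoma cells carrying MMTV-luciferase (AR/GR responsive) were co-treated with compounds and the agonist R1881 for 16 h at 37C. Inhibition read as ONE-Glo luminescence; CellTiter-Fluor fluorescence measured in parallel for cytotoxicity.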

[20] = molecular target: Androgen receptor (Homo sapiens) (UniProt P10275); experiment: qHTS assay to identify small molecule agonists of the androgen receptor (AR) signaling pathway (AID 743036; active means well fitted activation curve with a large enough effect in the signal ratio in the repeat runs, with a control signal flat, not every such curve was filed as active; the % refers to the signal ratio)
In short: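 Reporter line: GeneBLAzer AR-UAS-bla-GripTite (HEK293). Steps: plate cells, 4 h rest, add compounds, 16 h at 37C, add LiveBLAzer B/G substrate, 2 h at RT, read fluorescence.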
On the % scale 0 is the no-effect control and ±100 the full control effect.

Sequence of Androgen receptor (Homo sapiens) (P10275 whole entry, looked up): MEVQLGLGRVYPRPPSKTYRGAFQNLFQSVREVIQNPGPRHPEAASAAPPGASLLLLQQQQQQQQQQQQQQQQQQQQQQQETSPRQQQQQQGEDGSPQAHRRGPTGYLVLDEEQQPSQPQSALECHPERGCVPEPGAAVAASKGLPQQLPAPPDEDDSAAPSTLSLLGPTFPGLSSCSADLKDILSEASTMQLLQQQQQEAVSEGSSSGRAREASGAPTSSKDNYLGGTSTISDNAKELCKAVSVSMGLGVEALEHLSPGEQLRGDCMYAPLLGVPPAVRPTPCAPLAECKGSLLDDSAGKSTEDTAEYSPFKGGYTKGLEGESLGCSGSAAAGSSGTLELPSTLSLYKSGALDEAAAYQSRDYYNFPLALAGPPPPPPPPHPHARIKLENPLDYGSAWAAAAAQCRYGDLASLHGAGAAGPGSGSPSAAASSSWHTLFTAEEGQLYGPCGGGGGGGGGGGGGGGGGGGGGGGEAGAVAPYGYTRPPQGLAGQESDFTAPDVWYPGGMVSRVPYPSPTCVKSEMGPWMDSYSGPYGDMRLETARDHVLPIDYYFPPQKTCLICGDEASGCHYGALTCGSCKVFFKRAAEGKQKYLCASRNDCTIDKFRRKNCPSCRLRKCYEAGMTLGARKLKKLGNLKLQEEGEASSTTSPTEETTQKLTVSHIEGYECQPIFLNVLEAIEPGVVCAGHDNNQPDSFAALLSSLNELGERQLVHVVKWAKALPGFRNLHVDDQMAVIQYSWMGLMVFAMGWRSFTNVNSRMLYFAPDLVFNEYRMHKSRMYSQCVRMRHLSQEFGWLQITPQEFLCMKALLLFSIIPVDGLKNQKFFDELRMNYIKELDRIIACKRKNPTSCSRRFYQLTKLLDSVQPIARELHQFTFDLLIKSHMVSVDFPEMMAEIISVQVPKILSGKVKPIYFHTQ
Sequence of Glucocorticoid receptor (Homo sapiens) (P04150 whole entry, looked up): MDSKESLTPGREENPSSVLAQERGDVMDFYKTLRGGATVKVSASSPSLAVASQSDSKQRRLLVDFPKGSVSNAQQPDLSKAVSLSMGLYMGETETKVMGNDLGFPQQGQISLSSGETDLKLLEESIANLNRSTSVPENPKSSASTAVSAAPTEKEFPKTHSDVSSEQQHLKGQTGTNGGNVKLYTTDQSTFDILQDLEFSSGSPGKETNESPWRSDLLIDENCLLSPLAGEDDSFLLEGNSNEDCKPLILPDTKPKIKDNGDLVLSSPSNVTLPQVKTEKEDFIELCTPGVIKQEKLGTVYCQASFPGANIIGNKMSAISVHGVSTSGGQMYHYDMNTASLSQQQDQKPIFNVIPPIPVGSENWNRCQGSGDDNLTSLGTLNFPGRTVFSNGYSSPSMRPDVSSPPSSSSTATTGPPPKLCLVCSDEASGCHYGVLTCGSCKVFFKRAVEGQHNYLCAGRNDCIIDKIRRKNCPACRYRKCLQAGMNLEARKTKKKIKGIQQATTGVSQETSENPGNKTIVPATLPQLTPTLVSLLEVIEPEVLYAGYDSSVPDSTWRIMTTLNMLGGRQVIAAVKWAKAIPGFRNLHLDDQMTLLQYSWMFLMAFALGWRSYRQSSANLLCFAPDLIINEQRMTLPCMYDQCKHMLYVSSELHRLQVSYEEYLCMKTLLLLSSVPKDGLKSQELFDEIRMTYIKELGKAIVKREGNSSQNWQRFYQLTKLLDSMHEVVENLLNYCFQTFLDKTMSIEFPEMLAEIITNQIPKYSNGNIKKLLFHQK

COc1ccc(-c2cc(=O)c3c(O)cc(O[C@@H]4O[C@H](CO[C@@H]5O[C@@H](C)[C@H](O)[C@@H](O)[C@H]5O)[C@@H](O)[C@H](O)[C@H]4O)cc3o2)cc1O
inactive: outcome [1] | outcome [2] | outcome [3] | outcome [4] | outcome [5] | outcome [6] | outcome [7] | outcome [8] | Potency [9] | outcome [10] | outcome [11] | Potency [12] | Potency [13] | Potency [14] | Potency [15] | Potency [16]

CC(=O)Nc1cccc(C)c1
inactive: outcome [1] | outcome [2] | outcome [3] | outcome [4] | outcome [5] | outcome [6] | outcome [7] | outcome [8] | Potency [9] | outcome [10] | outcome [11] | Potency [12] | Potency [13] | Potency [14] | Potency [15] | Potency [16]

O=C(CS(=O)Cc1ccco1)NC/C=C\COc1cc(CN2CCCCC2)ccn1 (stereo unspecified)
inactive: outcome [1] | outcome [2] | outcome [3] | outcome [4] | outcome [5] | outcome [6] | outcome [7] | outcome [8] | Potency [9] | outcome [10] | outcome [11] | Potency [12] | Potency [13] | Potency [14] | Potency [15] | Potency [16]

CCN1CCc2nc(N)oc2CC1
inactive: outcome [1] | outcome [2] | outcome [3] | outcome [4] | outcome [5] | outcome [6] | outcome [7] | outcome [8] | Potency [9] | outcome [10] | outcome [11] | Potency [12] | Potency [13] | Potency [14] | Potency [15] | Potency [16]

COc1cc(N)ccc1C
inactive: outcome [1] | outcome [2] | outcome [3] | outcome [4] | outcome [5] | outcome [6] | outcome [7] | outcome [8] | Potency [9] | outcome [10] | outcome [11] | Potency [12] | Potency [14] | Potency [15] | Potency [16]

CC(C(=O)O)c1ccc2c(c1)CC(=O)c1ccccc1S2 (stereo unspecified)
inactive: outcome [1] | outcome [2] | outcome [3] | outcome [4] | outcome [5] | outcome [6] | outcome [7] | outcome [8] | Potency [9] | outcome [10] | outcome [11] | Potency [12] | Potency [13] | Potency [14] | Potency [15] | Potency [17] | outcome [18] | Potency [16] | Potency [19]

Cc1cc(C(C)(C)C)c(O)c(C)c1CC1=NCCN1
inactive: outcome [1] | outcome [2] | outcome [3] | outcome [4] | outcome [5] | outcome [6] | outcome [7] | outcome [8] | Potency [9] | outcome [10] | outcome [11] | Potency [13] | Potency [17] | outcome [20] | outcome [18] | Potency [16] | Potency [19]

O=C(O)Cc1cn(-c2ccccc2)nc1-c1ccc(Cl)cc1
inactive: outcome [1] | outcome [2] | outcome [3] | outcome [4] | outcome [5] | outcome [6] | outcome [7] | outcome [8] | Potency [9] | outcome [10] | outcome [11] | Potency [12] | Potency [13] | Potency [14] | Potency [15] | Potency [16]

CCCCCCCCOS(=O)(=O)O
inactive: outcome [1] | outcome [2] | outcome [3] | outcome [4] | outcome [5] | outcome [6] | outcome [7] | outcome [8] | Potency [9] | outcome [10] | outcome [11] | Potency [12] | Potency [13] | Potency [14] | Potency [15] | Potency [16]

O=C1O[C@@H]2[C@@H](O)[C@H](O)O[C@@H]2[C@H]1O
inactive: outcome [1] | outcome [2] | outcome [3] | outcome [4] | outcome [5] | outcome [6] | outcome [7] | outcome [8] | Potency [9] | outcome [10] | outcome [11] | Potency [12] | Potency [13] | Potency [14] | Potency [15] | Potency [16]

CC(=O)CCCCn1c(=O)c2c(ncn2C)n(C)c1=O
inactive: fluorescence, % of fluorescein [1] 0.0863% [at 18.6 µM] | fluorescence, % of fluorescent control [2] 0.0365% [at 18.6 µM] | activity change [3] 0.0172% [at 18.6 µM] | fluorescence, % of fluorescent control [4] 0.153% [at 18.6 µM] | fluorescence, % of Rose Bengal [5] -0.221% [at 18.6 µM] | fluorescence, % of fluorescent control [6] 0.0657% [at 18.6 µM] | fluorescence, % of fluorescein control [7] -0.0364% [at 18.6 µM] | fluorescence, % of fluorescent control [8] 0.0705% [at 18.6 µM] | Potency [9] | outcome [10] | outcome [11] | Potency [12] | Potency [13] | Potency [14] | Potency [16]

Cc1ccccc1N=O
inactive: outcome [1] | outcome [2] | outcome [3] | outcome [4] | outcome [5] | outcome [6] | outcome [7] | outcome [8] | Potency [9] | outcome [10] | outcome [11] | Potency [12] | Potency [14] | Potency [15] | Potency [16]

C[C@@H](O)[C@H]1C(=O)N2C(C(=O)O)=C(SCCN=CN)C[C@H]12
inactive: fluorescence, % of fluorescein [1] 0.0698% [at 18.6 µM] | fluorescence, % of fluorescent control [2] 1.12% [at 18.6 µM] | activity change [3] -0.0504% [at 18.6 µM] | fluorescence, % of fluorescent control [4] -0.0922% [at 18.6 µM] | fluorescence, % of Rose Bengal [5] 0.208% [at 18.6 µM] | fluorescence, % of fluorescent control [6] 1.1% [at 18.6 µM] | fluorescence, % of fluorescein control [7] 0.0651% [at 18.6 µM] | fluorescence, % of fluorescent control [8] 0.982% [at 18.6 µM] | Potency [9] | outcome [10] | outcome [11] | Potency [12] | Potency [13] | Potency [14] | Potency [15] | Potency [16]

C[C@@H](Oc1ccc(CNC(=O)c2cccnc2Oc2ccc3c(c2)OCO3)c(F)c1)C(=O)O
inactive: outcome [1] | outcome [2] | outcome [3] | outcome [4] | outcome [5] | outcome [6] | outcome [7] | outcome [8] | Potency [9] | outcome [10] | outcome [11] | Potency [12] | Potency [13] | Potency [14] | Potency [15] | Potency [16]

CN(C)c1ccc(C=O)cc1
inactive: outcome [1] | outcome [2] | outcome [3] | outcome [4] | outcome [5] | outcome [6] | outcome [7] | outcome [8] | Potency [9] | outcome [10] | outcome [11] | Potency [12] | Potency [13] | Potency [14] | Potency [15] | Potency [16]
